Outcome and activity change, negative = cytotoxicity data for 40 compounds are collected here from PubChem BioAssay (Tox21).

Results filed as inconclusive are left out. Active and inactive are the calls of the source. Calls come from the whole dose curve; as a rule, active = well fitted cell-killing curve with a large enough effect in the repeat runs (not every such curve was filed as active); inconclusive = weak or mixed curves, or effect the other way; inactive = no such curve, though single readings can be large or run the other way.
% is set by controls: 0 for no effect and ±100 for the full control effect.

A short description of the test: qHTS assay to identify small molecule antagonists of the farnesoid-X-receptor (FXR) signaling pathway - cell viability counter screen (AID 743221). Note: nearly all actives have a fitted effect of over 50% in size. Conditions: FXR-bla HEK293T viability, CellTiter-Glo luminescence, 16 h; series mostly up to 62.6 µM. An excerpt:
National Center for Advancing Translational Sciences [NCATS]
NIH Chemical Genomics Center [NCGC]
U.S. Environmental Protection Agency [EPA]
National Institutes of Environmental Health Sciences [NIEHS]
National Toxicology Program [NTP]
U.S. Food and Drug Administration [FDA]
The farnesoid-X-receptor (FXR), a nuclear hormone receptor, is highly expressed in liver, intestine, kidney and adrenal cortex. Natural ligands of FXR are the bile acids (Cholic acid, Chenodeoxy cholic acid etc). FXR is an important regulator of diverse metabolic pathways, including the bile acid homeostasis, lipid and glucose metabolisms. FXR regulates the expression of target genes by binding either as a monomer or as a heterodimer with the retinoid X receptor (RXR). Numerous studies have reported that FXR exerts protective function during cholestasis, diabetes, liver regeneration, and cancer. To identify compounds that inhibit FXR signaling, GeneBLAzer FXR-UAS-bla HEK 293T cell line (Invitrogen, Carlsbad, CA) containing a beta-lactamase reporter gene under the control of a UAS response element was used to screen the Tox21 10K compound library. The cytotoxicity of the Tox21 compound library against the FXR-bla cell line was tested in parallel by measuring the cell viability using CellTiter-Glo assay in the same wells.
Tox21 Assay Protocol Summary:
FXR-bla cells were dispensed at 5000 cells/5uL/well in 1536-well black wall/clear bottom plates using a Multidrop Combi (Thermo Fisher Scientific, Waltham, MA) dispenser. After the assay plates were incubated at 37 C and 5% CO2 for 5 h, 23 nL of compounds dissolved in DMSO, positive controls or DMSO only was transferred to the assay plate by a Pintool station (Kalypsys, San Diego, CA), followed by addition of 1 uL Chenodeoxycholic acid (50 uM, final concentration in the wells). The assay plates were incubated at 37C for 16 h. After 1 uL of LiveBLAzerTM B/G FRET substrate was added using a Bioraptr Flying Reagent Dispenser (FRD) workstation (Beckman Coulter, Indianapolis, IN), the plates were incubated at room temperature for 2 h, and fluorescence intensity was measured by an Envision plate reader (PerkinElmer, Shelton, CT). For cell viability readout that measures cytotoxicity, 4uL/well of CellTiter-Glo reagent was added into the assay plates using a Bioraptr FRD. After 30 min incubation at room temperature, the luminescence intensity in the plates was measured using a ViewLux plate reader (PerkinElmer).
On the technique in general: In qHTS, concentration-response curves come from the screen itself.
Turning to `CCOC(=O)CCC(=O)OCC`, the call was inactive.
Still for that read-out and setting: the same measure for `O=C1CCCCCCCCCCCCCCO1`: “inactive”; for `CC(=O)Oc1cccc(C)c1`: “inactive”.
Still for that read-out and setting: as for `O=CN(CCO)CCO`, the entry is “inactive”.
On the same count and under the same terms, the same measure for `C[N+](C)(CCOc1ccccc1)Cc1cccs1`: “inactive”.
Regarding `C[C@@H]1C[C@H]2[C@@H]3C[C@H](F)C4=CC(=O)C(Cl)=C[C@]4(C)[C@@]3(F)[C@@H](O)C[C@]2(C)[C@@]1(O)C(=O)CO`, the call was inactive.
Still for that read-out and setting: the same measure for `NC(=O)NC1N=C([O][Al])NC1=O` (stereo not given): “inactive”; for `CCOC(=O)COc1cc(-n2ncc(C(F)(F)F)c(C)c2=O)c(F)cc1Cl`: “inactive”; for `CC1=NN(c2cc(S(=O)(=O)O)ccc2Cl)C(=O)C1N=Nc1ccccc1` (stereo not given): “inactive”.
On the same count and under the same terms, as for `COc1cc(C)nc(-n2nc(C)cc2OC)n1`, the entry is “inactive”.
The same measure, in the same setting: the same measure for `CC(C(=O)O)c1cccc(Oc2ccccc2)c1` (stereo not given): “inactive”; for `CCN[C@H]1C[C@H](C)S(=O)(=O)c2sc(S(N)(=O)=O)cc21`: “inactive”.
Take `CC(=O)N1C[C@H](O)C[C@H]1C(=O)O`: the result was inactive.
For the compound `CC1CCC(CO)CC1` (stereo not given), the result was inactive.
Consider `O=C1c2ccccc2C(=O)c2cc(O)ccc21`, for which the call was inactive.
The same measure, in the same setting: the same measure for `CC(=O)c1cnccn1`: “inactive”.
On to `CCCC[N+](C)(CCCC)CCCC`, for which the result was inactive.
Same read-out and setting: the same measure for `CC(CC=O)CC(C)(C)C` (stereo not given): “inactive”; for `CC(C)[C@H]1CC[C@@H](C)CC1=O`: “inactive”.
In the case of `NC(N)=NCCN1CCCCCCC1`, the activity change, negative = cytotoxicity is -1.17% [at 0.55 µM] (inactive).
For `NC(=O)N1c2ccccc2CC(=O)c2ccccc21`, the compound was called inactive.
On the same count and under the same terms, the same measure for `COc1cc(-c2ccc(=O)[nH]n2)ccc1OC(F)F`: “inactive”; for `Nc1ccn([C@@H]2O[C@H](CO)[C@@H](O)[C@@H]2O)c(=O)n1`: “inactive”; for `CCCCc1ccc2c(n1)[C@@H](c1ccc(OC)cc1C[C@H](C)C(=O)O)[C@H](C(=O)O)[C@H]2c1ccc2c(c1)OCO2`: “inactive”.
With `N[C@@H](CCC(=O)O)C(=O)O`, the compound was called inactive.
The same measure, in the same setting: the same measure for `CN(C)C(=O)Oc1ccc[n+](C)c1`: “inactive”; for `CC1(C)OC[C@@H](COC(=O)CCc2ccc(OC[C@@H](O)CNCCNC(=O)N3CCOCC3)cc2)O1`: “inactive”; for `CN1CC(=O)N/C1=N/C(=O)Nc1cccc(Cl)c1`: “inactive”.
On the same count and under the same terms, the same measure for `COc1c(N2CCNC(C)C2)c(F)cc2c(=O)c(C(=O)O)cn(C3CC3)c12` (stereo not given): “inactive”; for `CO[C@@]1(NC(=O)CSC[C@@H](N)C(=O)O)C(=O)N2C(C(=O)O)=C(CSc3nnnn3C)CS[C@@H]21`: “inactive”.
The same measure, in the same setting: as for `N[C@H](C(=O)O)[C@@H](O)c1ccc(O)c(O)c1`, the entry is “inactive”.
`CCCCCCCCCC[N+](C)(C)[O-]`: the compound was called inactive.
On the same count and under the same terms, the same measure for `O=[N+]([O-])c1ccc(/C=N\O)o1`: “inactive”; for `CC1OC1C1CCC2(C)OC2C1` (stereo not given): “inactive”; for `CC/C=C\CCOC(C)OCC` (stereo not given): “inactive”.
For the compound `CCCCCCCCCCOc1cc2c(=O)c(C(=O)OCC)c[nH]c2cc1OCC`, the activity change, negative = cytotoxicity was 5.04% [at 5.95 µM] (inactive).
As for `C[C@H]1[C@H](NC(=O)/C(=N/OC(C)(C)C(=O)O)c2csc(N)n2)C(=O)N1S(=O)(=O)O` (stereo in doubt), the call was inactive.
Still for that read-out and setting: the same measure for `CCCCCC(C)N` (stereo not given): “inactive”; for `[O-][n+]1cccc(CO)c1`: “inactive”; for `CC[N+](C)(CC)CCOC(=O)C1c2ccccc2Oc2ccccc21`: “inactive”.
